For 16 compounds, growth results are on record in PubChem BioAssay (NCI).

What all share (experiment): NCI-60 one-dose screen, 48 h (100 = growth as untreated, 0 = no growth, -100 = all killed)
Common to all, as to settings: 10 µM unless noted

Assay [1] concerns T-47D breast.
Assay [2] has as its system BT-549 breast.
Assay [3] concerns MDA-MB-435 melanoma.
Assay [4] concerns SW-620 colon.
For assay [5], the system named is MCF7 breast.
Assay [6] relates to HCT-116 colon.
Assay [7] deals with HCC-2998 colon.
In assay [8] the test system is KM12 colon.

Compounds without any hit were thinned out: in the full panel of roughly 83,000, 20% have a hit.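 Negative percent growth values reflect cell death: -40 means 40% of the cells present at the start died, and -100 means all died.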 Values without a mark were called inactive. Calls of active or inactive are those of the source. The calls were made as follows: active = growth percent below 10; inactive = the rest.

In the case of `CNc1ccc(NC)c2c1C(=O)c1ccccc1C2=O`, the growth in assay [1] was 37.3%; in assay [2], 75.7%; in assay [3], 110%; in assay [4], 92.4%; in assay [5] it was 16%; in assay [6] it was 78%. In addition, in assay [7], the growth is 72.3%.

On to `Nc1ccc2c(c1)c(N)nn2C(=O)Nc1ccc(Cc2ccccc2)cc1`, for which the growth in assay [1] is 60.4%; in assay [2] it was 86.4%; in assay [3], 68.9%; in assay [4], 93.4%; in assay [5], 64.3%; in assay [6] it was 52.5%. Further, the growth in assay [7] was 36.9%.

Turning to `Cc1cc(/C=C\c2ccc3ccccc3[n+]2C)c(O)c2ncccc12`, the growth is 18% in assay [1]; -19.4% (active) in assay [2]; 6.21% (active) in assay [3]; 15.1% in assay [4]; 5.19% (active) in assay [5]; -8.95% (active) in assay [6]. In assay [7], the growth is -3.25% (active).

With `CCOc1ccccc1-n1c(CN2CCN(C(=O)COc3ccc(CNCCCCCCN4C5CCCC4CC(OC(=O)Nc4cc(C)ccc4OC)C5)cc3)CC2)nc2ccccc2c1=O` (stereo not given), the growth is -66.8% (active) in assay [1]; -90.8% (active) in assay [2]; -97% (active) in assay [3]; -86.8% (active) in assay [4]; -78.3% (active) in assay [5]; -91.5% (active) in assay [6]. The values for the growth in assay [7] and in assay [8] were -87.7% (active) and -87.2% (active), respectively.

In the case of `CCOC(=O)c1ccc(N2NC(=O)/C(=C/c3ccc([N+](=O)[O-])o3)C2=O)cc1`, the growth in assay [1] was 109%; in assay [2] it was 99.7%; in assay [3] it was 109%; in assay [4] it was 106%; in assay [5], 89.4%; in assay [6], 82.2%. Also, the values for the growth in assay [7] and in assay [8] were 103% and 106%, respectively.

For `COc1cccc(-c2nn(-c3ccccc3)cc2-c2ccnc(NCCCNC(=O)c3cccc(C(F)(F)F)c3)c2)c1`, the growth was -19.6% (active) in assay [1]; 1.62% (active) in assay [2]; 24.6% in assay [3]; 33.2% in assay [4]; 18.1% in assay [5]; 10.6% in assay [6]. In addition, the growth in assay [7] is 21.7%; in assay [8], 23%.

Take `CCN1C(=O)N(CC)C2C1NN=c1s/c(=C\c3cccs3)c(=O)n12` (stereo not given): the growth in assay [1] was 60.6%; in assay [2], 19.8%; in assay [3], -31.8% (active); in assay [4], 20.9%; in assay [5] it was 19.9%; in assay [6], 15.4%. For the same compound, the growth in assay [7] was 21%; in assay [8], 19.8%.

Take `O=C1OC(c2nc3ccccc3s2)=C/C1=C\c1ccc(O)cc1`: the growth in assay [1] is 95.7%; in assay [2] it was 111%; in assay [3] it was 102%; in assay [4], 94.4%; in assay [5] it was 100%; in assay [6], 99.8%. Further, the growth in assay [7] is 108%; in assay [8], 95%.

In the case of `O=C(Nc1cccc(Cl)c1)c1cc(N=Nc2ccc([N+](=O)[O-])cc2Cl)ccc1O`, the growth is 53.6% in assay [1]; 81% in assay [2]; 90.5% in assay [3]; 86.1% in assay [4]; 32% in assay [5]; 52.9% in assay [6]. In addition, the growth was 45.8% in assay [7] and 93.7% in assay [8].

Consider `CCN(CC)c1ccc2nc3c4ccccc4c(=NC(=O)c4ccccc4-c4c5ccc(N(CC)CC)cc5[o+]c5cc(N(CC)CC)ccc45)cc-3oc2c1`, for which the growth in assay [1] is 63.6%; in assay [2], 60.1%; in assay [3], -86.2% (active); in assay [4] it was -38.7% (active); in assay [5] it was -87.6% (active); in assay [6] it was -26.8% (active). Further, the growth is 15.9% in assay [7] and -3% (active) in assay [8].

For the compound `Cc1c2c(c(C)c3c1oc1cc(O)ccc13)C(=O)N(CCN1CCCCC1)C2=O`, the growth in assay [1] was 91.1%; in assay [2], 97.7%; in assay [3], 93.3%; in assay [4] it was 67.8%; in assay [5] it was 90.3%; in assay [6], 67.4%. In addition, the growth in assay [7] was 93.6%; in assay [8] it was 83.9%.

Regarding `Cc1ccc(S(=O)(=O)NCC[C@@H]2C[C@H]2c2cc3ccccc3s2)cc1`, the growth is 77.9% in assay [1]; 102% in assay [2]; 104% in assay [3]; 103% in assay [4]; 93.7% in assay [5]; 93.8% in assay [6]. The growth in assay [7] was 106%; in assay [8], 96.1%.

Turning to `COc1cc(OC)cc(C2CC(=O)Nc3c2c(C)nn3-c2nc3ccccc3[nH]2)c1` (stereo not given), the growth in assay [1] was 12.6%; in assay [2], 39.1%; in assay [3], 9.66% (active); in assay [4] it was 24%; in assay [5] it was 7.95% (active); in assay [6] it was 0.333% (active). The growth in assay [7] was 69.1%; in assay [8], 30.5%.

With `COc1ccc(-c2csc(C3=C(O)CN(C(C)C)C3=N)n2)cc1OC`, the growth is 91.4% in assay [1]; 112% in assay [2]; 116% in assay [3]; 104% in assay [4]; 129% in assay [5]; 96.3% in assay [6]. For the same compound, the results for the growth in assay [7] and in assay [8] were 116% and 99.6%, respectively.

In the case of `O=C(c1ccc(Nc2nccc(NCCCCNc3ccnc4cc(Cl)ccc34)n2)cc1)N1CCCCC1`, the growth in assay [1] was -33.2% (active); in assay [2], 97.6%; in assay [3], -67.6% (active); in assay [4], 2.09% (active); in assay [5], 4.09% (active); in assay [6] it was -18.6% (active). Further, the growth is -11.2% (active) in assay [7] and 54.2% in assay [8].

In the case of `COc1ccc(C2CC(c3cccc(OC)c3)=NN2C(=O)c2cc(OC)c(OC)c(OC)c2)cc1` (stereo not given), the growth in assay [1] is 29%; in assay [2], 39.5%; in assay [3] it was -58.8% (active); in assay [4] it was 22.5%; in assay [5] it was 16.2%; in assay [6] it was 15.3%. For the same compound, the growth in assay [7] was -10.3% (active); in assay [8], 15.4%.
